From PubChem BioAssay AID504466 (National Center for Advancing Translational Sciences (NCATS), 2011)
Among all 330,000 compounds or so, about 4,200 (1.3%) were called active. A call without a number means that no potency is given here. Another 6% or so got no clear call; they are omitted. Calls follow the shape of the dose curve; as a rule, active = well fitted activation curve with a large enough effect; inconclusive = small, poorly fitted or top-dose-only effect; inactive = no such curve, though single readings can be large or run the other way. The full list was thinned out, with actives kept by preference.

assay: qHTS screen for small molecules that induce genotoxicity in human embryonic kidney (HEK293T) cells expressing luciferase-tagged ELG1; settings: HEK293T ELG1-luciferase reporter, luminescence, 16 h; series mostly up to 46 µM; also: nearly all actives have a fitted effect of over 60% in size
Excerpt: NIH Molecular Libraries Probe Production Network [MLPCN] NIH Chemical Genomics Center [NCGC] MLPCN Grant: 1 R03 MH092164-01 Assay Provider: Kyungjae Myung, NHGRI, NIH Keywords: MLPCN, qHTS, NCGC, genotoxicity, cancer Assay Overview: Cancer cells divide rapidly compared to normal cells in the body. During cell division, cancer cells need to duplicate their genome by DNA replication. The failure of genome duplication leads to cancer cells' death. Therefore, inhibitors of DNA replication could specifically kill cancer cells. Based on this concept, many chemotherapeutic agents were developed and have been used to treat cancer patients. However, there are a limited number of agents available in the clinical setting, and some of those that do exist have low efficacy and severe side effects. Therefore, if we can find the compounds that effectively block DNA replication either by directly damaging DNA or by inhibiting other cellular mechanisms, the options for cancer treatment will be broadened. With this in mind, we developed a quantitative high-throughput ELG1-luciferase reporter gene assay. Since the level of human ELG1 protein is enhanced in response to genetic stresses, increases in luciferase activity can be used to identify compounds that cause genetic stress.
Assay Protocol Summary: For genotoxicity screening, 2,000 cells in 5 uL/well were dispensed into white, solid-bottom 1536-well plates using a solenoid-based dispenser. Following transfer of 23 nL compound or DMSO vehicle by a pin tool, the plates were incubated 16 hr at 37 °C and 5% CO2. 5 ul ONE-Glo (Promega) was then added to each plate and following a 30 min incubation at room temperature, luciferase activity was quantified on a ViewLux CCD-based plate reader.
Potency is read from the fitted curve at half-maximal effect.

Row | SMILES | Potency
1 | O=C(OCCN1CCOCC1)C1(c2ccccc2)CCCC1 | inactive
2 | CC[N+](C)(CC)CCC[n+]1c(-c2ccccc2)c2cc(N)ccc2c2ccc(N)cc21 | inactive
3 | COC1=CC=C2[C@H]3Cc4ccc(OC)c5c4[C@@]2(CCN3C)C1O5 (stereo not given in full) | inactive
4 | Oc1ccc2c3c1OC1[C@H](O)CC[C@@]4(O)[C@@H](C2)N(CC2CC2)CC[C@]314 (stereo not given in full) | inactive
5 | COc1ccc(C2CC(c3cccs3)=NN2c2nc(C)c(C(C)=O)s2)cc1OC (stereo not given) | 20.6 µM (active)
6 | COC(=O)[C@@H]1C(OC(=O)c2ccccc2)CC2CCC1N2C (stereo not given in full) | inactive
7 | CN(C)C(=O)Oc1ccc(OCc2cccc[n+]2C)cc1 | inactive
8 | CC[C@H]1CN2CCc3cc(OC)c(OC)cc3[C@@H]2C[C@@H]1C[C@H]1NCCc2cc(OC)c(OC)cc21 | inactive
9 | C[C@]12CC[C@H](O)CC1=C([N+](=O)[O-])CC1C2CC[C@@]2(C)C1CC[C@@H]2O (stereo not given in full) | inactive
10 | CCC(=O)c1ccc(OCC(=O)N2CCN(CC(=O)Nc3ccc(C)cc3)CC2)cc1 | inactive
11 | O=C(/C=C/c1cccs1)c1cc(Cl)ccc1OC(=O)N1CCOCC1 | inactive
12 | c1cc2c(cc1C1OCC3C(c4ccc5c(c4)OCO5)OCC13)OCO2 (stereo not given) | inactive
13 | CCOC(=O)c1c(-c2ccccc2)oc2ccc(OC(=O)N(C)C)cc12 | inactive
14 | CN(C)C(=O)Oc1ccc2c(c1)O/C(=C\c1ccccc1)C2=O | 20.6 µM (active)
15 | O=C(OCC(=O)c1cccs1)C1=COCCO1 | 18.4 µM (active)
